In publication PMC11006913 one finds binding signal data, which are given here for six sequences.

Holding throughout (test): PBM; 200 nM protein, PBS
Conditions in all cases: dsDNA, one strand shown

Experiment [1] addresses T1, SIX6 (Homo sapiens, UniProt O95475 114-200, L167I).
T1 sequence: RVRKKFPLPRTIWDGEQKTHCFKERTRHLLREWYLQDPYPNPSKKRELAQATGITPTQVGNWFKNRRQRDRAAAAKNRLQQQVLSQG

In experiment [2] the target is T2, SIX6 (Homo sapiens, UniProt O95475 114-200, L143V).
T2 sequence: T1 sequence with L30V, I54L

The target of experiment [3] is T3, SIX6 (Homo sapiens, UniProt O95475 114-200, H141N).
T3 sequence: T1 sequence with H28N, I54L

In experiment [4] the target is T4, SIX6 (Homo sapiens, UniProt O95475 114-200, T165P).
T4 sequence: T1 sequence with T52P, I54L

The target of experiment [5] is T5, SIX6 (Homo sapiens, UniProt O95475 114-200, L167M).
T5 sequence: T1 sequence with I54M

The target of experiment [6] is T6, SIX6 (Homo sapiens, UniProt O95475 114-200, L143M).
T6 sequence: T1 sequence with L30M, I54L

Experiment [7] concerns the target T7, SIX6 (Homo sapiens, UniProt O95475 114-200, L143I).
T7 sequence: T1 sequence with L30I, I54L

Experiment [8] concerns the target T8, SIX6 (Homo sapiens, UniProt O95475 114-200, T165G).
T8 sequence: T1 sequence with T52G, I54L

Experiment [9] addresses T9, SIX6 (Homo sapiens, UniProt O95475 114-200, T139Q).
T9 sequence: T1 sequence with T26Q, I54L

Experiment [10] concerns the target T10, SIX6 (Homo sapiens, UniProt O95475 114-200, T165A).
T10 sequence: T1 sequence with T52A, I54L

Experiment [11] has as its target T11, SIX6 (Homo sapiens, UniProt O95475 114-200, L167V).
T11 sequence: T1 sequence with I54V

For experiment [12], the target named is T12, SIX6 (Homo sapiens, UniProt O95475 114-200).
T12 sequence: T1 sequence with I54L

Experiment [13] concerns the target T13, SIX6 (Homo sapiens, UniProt O95475 114-200, T165I).
T13 sequence: T1 sequence with T52I, I54L

The target in experiment [14] is HOXA2 (Homo sapiens, UniProt O43364 129-215, R185T).
Experiment [15] addresses HOXA2 (Homo sapiens, UniProt O43364 129-215).

Where a chain is given by its changes, count along the chain named.

HOXA2 (Homo sapiens, UniProt O43364 129-215, R185T), sequence (O43364 129-215 R185T): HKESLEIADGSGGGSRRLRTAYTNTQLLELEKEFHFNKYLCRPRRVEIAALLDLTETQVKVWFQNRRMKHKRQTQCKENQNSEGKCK
HOXA2 (Homo sapiens, UniProt O43364 129-215), sequence (O43364 129-215): as the sequence (O43364 129-215 R185T) above, with T57R counted along it

In the case of CGGCCTGC, the binding signal is 8.86 upbm affinity estimate (log intensity, higher = more binding, comparable within an allelic series) in the experiment with SIX6 [1]; 8.66 upbm affinity estimate (log intensity, higher = more binding, comparable within an allelic series) with SIX6 [2]; 8.83 upbm affinity estimate (log intensity, higher = more binding, comparable within an allelic series) in the experiment with SIX6 [3]; 8.82 upbm affinity estimate (log intensity, higher = more binding, comparable within an allelic series) in the experiment with SIX6 [4]; 8.8 upbm affinity estimate (log intensity, higher = more binding, comparable within an allelic series) in the experiment with SIX6 [5]; 8.73 upbm affinity estimate (log intensity, higher = more binding, comparable within an allelic series) with SIX6 [6]. In addition, the binding signal with SIX6 [7] is 8.72 upbm affinity estimate (log intensity, higher = more binding, comparable within an allelic series); in the experiment with SIX6 [8] it was 8.88 upbm affinity estimate (log intensity, higher = more binding, comparable within an allelic series); with SIX6 [9] it was 8.8 upbm affinity estimate (log intensity, higher = more binding, comparable within an allelic series); with SIX6 [10] it was 8.82 upbm affinity estimate (log intensity, higher = more binding, comparable within an allelic series); in the experiment with SIX6 [11], 8.8 upbm affinity estimate (log intensity, higher = more binding, comparable within an allelic series); with SIX6 [12], 8.79 upbm affinity estimate (log intensity, higher = more binding, comparable within an allelic series). Besides, the binding signal with SIX6 [13] was 8.82 upbm affinity estimate (log intensity, higher = more binding, comparable within an allelic series).

For GGGGGCAA, the binding signal was 8.96 upbm affinity estimate (log intensity, higher = more binding, comparable within an allelic series) in the experiment with SIX6 [1]; 9.04 upbm affinity estimate (log intensity, higher = more binding, comparable within an allelic series) with SIX6 [2]; 8.94 upbm affinity estimate (log intensity, higher = more binding, comparable within an allelic series) with SIX6 [3]; 8.98 upbm affinity estimate (log intensity, higher = more binding, comparable within an allelic series) with SIX6 [4]; 9.06 upbm affinity estimate (log intensity, higher = more binding, comparable within an allelic series) with SIX6 [5]; 8.97 upbm affinity estimate (log intensity, higher = more binding, comparable within an allelic series) with SIX6 [6]. The binding signal with SIX6 [7] was 8.96 upbm affinity estimate (log intensity, higher = more binding, comparable within an allelic series); with SIX6 [8] it was 8.89 upbm affinity estimate (log intensity, higher = more binding, comparable within an allelic series); with SIX6 [9] it was 8.98 upbm affinity estimate (log intensity, higher = more binding, comparable within an allelic series); with SIX6 [10], 9.04 upbm affinity estimate (log intensity, higher = more binding, comparable within an allelic series); with SIX6 [11], 8.9 upbm affinity estimate (log intensity, higher = more binding, comparable within an allelic series); with SIX6 [12], 8.96 upbm affinity estimate (log intensity, higher = more binding, comparable within an allelic series). Moreover, in the experiment with SIX6 [13], the binding signal was 9.01 upbm affinity estimate (log intensity, higher = more binding, comparable within an allelic series).

Turning to AACGCGGC, the binding signal with SIX6 [1] was 8.99 upbm affinity estimate (log intensity, higher = more binding, comparable within an allelic series); with SIX6 [2], 8.99 upbm affinity estimate (log intensity, higher = more binding, comparable within an allelic series); in the experiment with SIX6 [3], 8.99 upbm affinity estimate (log intensity, higher = more binding, comparable within an allelic series); in the experiment with SIX6 [4], 9.03 upbm affinity estimate (log intensity, higher = more binding, comparable within an allelic series); with SIX6 [5] it was 8.95 upbm affinity estimate (log intensity, higher = more binding, comparable within an allelic series); in the experiment with SIX6 [6], 9.03 upbm affinity estimate (log intensity, higher = more binding, comparable within an allelic series). In addition, the binding signal was 8.92 upbm affinity estimate (log intensity, higher = more binding, comparable within an allelic series) with SIX6 [7]; 8.8 upbm affinity estimate (log intensity, higher = more binding, comparable within an allelic series) in the experiment with SIX6 [8]; 8.99 upbm affinity estimate (log intensity, higher = more binding, comparable within an allelic series) with SIX6 [9]; 8.84 upbm affinity estimate (log intensity, higher = more binding, comparable within an allelic series) with SIX6 [10]; 8.94 upbm affinity estimate (log intensity, higher = more binding, comparable within an allelic series) in the experiment with SIX6 [11]; 8.94 upbm affinity estimate (log intensity, higher = more binding, comparable within an allelic series) with SIX6 [12]. In addition, the binding signal in the experiment with SIX6 [13] was 8.96 upbm affinity estimate (log intensity, higher = more binding, comparable within an allelic series).

In the case of CCCGGGAC, the binding signal in the experiment with SIX6 [1] is 8.81 upbm affinity estimate (log intensity, higher = more binding, comparable within an allelic series); with SIX6 [2] it was 9.03 upbm affinity estimate (log intensity, higher = more binding, comparable within an allelic series); in the experiment with SIX6 [3], 8.97 upbm affinity estimate (log intensity, higher = more binding, comparable within an allelic series); with SIX6 [4], 8.99 upbm affinity estimate (log intensity, higher = more binding, comparable within an allelic series); with SIX6 [5], 9.01 upbm affinity estimate (log intensity, higher = more binding, comparable within an allelic series); with SIX6 [6], 9.18 upbm affinity estimate (log intensity, higher = more binding, comparable within an allelic series). Also, the binding signal is 9.04 upbm affinity estimate (log intensity, higher = more binding, comparable within an allelic series) with SIX6 [7]; 9.17 upbm affinity estimate (log intensity, higher = more binding, comparable within an allelic series) with SIX6 [8]; 9.14 upbm affinity estimate (log intensity, higher = more binding, comparable within an allelic series) with SIX6 [9]; 9.12 upbm affinity estimate (log intensity, higher = more binding, comparable within an allelic series) with SIX6 [10]; 8.96 upbm affinity estimate (log intensity, higher = more binding, comparable within an allelic series) with SIX6 [11]; 9.07 upbm affinity estimate (log intensity, higher = more binding, comparable within an allelic series) with SIX6 [12]. The binding signal in the experiment with SIX6 [13] was 9.02 upbm affinity estimate (log intensity, higher = more binding, comparable within an allelic series).

As to AGATATAC, the binding signal was 11 upbm affinity estimate (log intensity, higher = more binding, comparable within an allelic series) in the experiment with SIX6 [1]; 10.4 upbm affinity estimate (log intensity, higher = more binding, comparable within an allelic series) with SIX6 [2]; 10.8 upbm affinity estimate (log intensity, higher = more binding, comparable within an allelic series) in the experiment with SIX6 [3]; 9.92 upbm affinity estimate (log intensity, higher = more binding, comparable within an allelic series) with SIX6 [4]; 10.9 upbm affinity estimate (log intensity, higher = more binding, comparable within an allelic series) with SIX6 [5]; 10.9 upbm affinity estimate (log intensity, higher = more binding, comparable within an allelic series) with SIX6 [6]. In addition, the binding signal with SIX6 [7] was 10.4 upbm affinity estimate (log intensity, higher = more binding, comparable within an allelic series); with SIX6 [8] it was 11 upbm affinity estimate (log intensity, higher = more binding, comparable within an allelic series); in the experiment with HOXA2 [14], 8.17 upbm affinity estimate (log intensity, higher = more binding, comparable within an allelic series); in the experiment with SIX6 [9], 10.9 upbm affinity estimate (log intensity, higher = more binding, comparable within an allelic series); with SIX6 [10], 10.8 upbm affinity estimate (log intensity, higher = more binding, comparable within an allelic series); with SIX6 [11] it was 10.7 upbm affinity estimate (log intensity, higher = more binding, comparable within an allelic series). Besides, the binding signal in the experiment with SIX6 [12] is 10.9 upbm affinity estimate (log intensity, higher = more binding, comparable within an allelic series); with SIX6 [13], 10.8 upbm affinity estimate (log intensity, higher = more binding, comparable within an allelic series); with HOXA2 [15] it was 8.19 upbm affinity estimate (log intensity, higher = more binding, comparable within an allelic series).

With GGGGGGAC, the binding signal with SIX6 [1] was 8.99 upbm affinity estimate (log intensity, higher = more binding, comparable within an allelic series); with SIX6 [2] it was 8.81 upbm affinity estimate (log intensity, higher = more binding, comparable within an allelic series); with SIX6 [3], 8.96 upbm affinity estimate (log intensity, higher = more binding, comparable within an allelic series); with SIX6 [4], 8.71 upbm affinity estimate (log intensity, higher = more binding, comparable within an allelic series); with SIX6 [5], 8.97 upbm affinity estimate (log intensity, higher = more binding, comparable within an allelic series); with SIX6 [6], 8.91 upbm affinity estimate (log intensity, higher = more binding, comparable within an allelic series). Besides, the binding signal is 8.72 upbm affinity estimate (log intensity, higher = more binding, comparable within an allelic series) in the experiment with SIX6 [7]; 8.92 upbm affinity estimate (log intensity, higher = more binding, comparable within an allelic series) with SIX6 [8]; 8.93 upbm affinity estimate (log intensity, higher = more binding, comparable within an allelic series) in the experiment with SIX6 [9]; 9 upbm affinity estimate (log intensity, higher = more binding, comparable within an allelic series) in the experiment with SIX6 [10]; 8.74 upbm affinity estimate (log intensity, higher = more binding, comparable within an allelic series) with SIX6 [11]; 8.93 upbm affinity estimate (log intensity, higher = more binding, comparable within an allelic series) with SIX6 [12]. Also, in the experiment with SIX6 [13], the binding signal was 8.96 upbm affinity estimate (log intensity, higher = more binding, comparable within an allelic series).
